The target of test [1] is Guanine nucleotide-binding protein G(i) subunit alpha-1 (Homo sapiens) (UniProt P63096). In words: qHTS Assay for Inhibitors of RGS12 GoLoco Motif Activity (Green Fluorophore) (AID 879).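 Also: negative values mean loss of peptide binding seen as reduced polarization.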 A digest of the protocol: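 A drop in FITC polarization marked displacement of the FITC-tagged RGS12 GoLoco peptide (10 nM) from Gαi1 (50 nM). Compounds were incubated 10 min at room temperature in Tris pH 7.5 buffer containing 150 mM NaCl, 0.1 mM GDP and 0.05% NP40; unlabeled peptide titration served as control.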
A general note: Quantitative high-throughput screening tests each substance at several concentrations.

Test [2] addresses Cytochrome P450 2C9 (Homo sapiens) (UniProt P11712). Briefly: qHTS Assay for Inhibitors and Substrates of Cytochrome P450 2C9 (AID 883). Also: nearly all actives have a fitted effect of over 60% in size. In a few lines:
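Human CYP2C9 (10nM) hydroxylated Luciferin-H (100uM, at its KM) to luciferin in 25mM KPO4. Compound was preincubated 10 min at 37C, then NADPH regeneration started a 60 min reaction at 37C. Luminescence was read after detection reagent, normalized to 57uM sulphaphenazole.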

Test [3] deals with Cytochrome P450 2C19 (Homo sapiens) (UniProt P33261). Briefly: qHTS Assay for Inhibitors and Substrates of Cytochrome P450 2C19 (AID 899). Also: potency is read from the fitted curve at half-maximal effect; nearly all actives have a fitted effect of over 60% in size. The note with it: recombinant CYP2C19, luciferin-H EGE luminescence. In a few lines:
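Human CYP2C19 (5nM) with Luciferin-H EGE at 10uM (its KM) in 50mM KPO4 was preincubated with compound for 10 min at 37C. NADPH regeneration started a 60 min 37C reaction. Luciferin was read by luminescence, normalized to 57uM ketoconazole.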

Records with an inconclusive call do not appear. Entries that show only a call come without a potency. The source made the active and inactive calls. Calls follow the shape of the dose curve; as a rule, active = well fitted curve in the direction sought with a large enough effect; inconclusive = small, poorly fitted or top-dose-only effect, or another doubt; inactive = no such curve, though single readings can be large; an effect the other way counts as inactive or inconclusive.

Results on two compounds are retold here after PubChem BioAssay (NCATS).

Cytochrome P450 2C19 (Homo sapiens), sequence (P33261 whole entry, looked up): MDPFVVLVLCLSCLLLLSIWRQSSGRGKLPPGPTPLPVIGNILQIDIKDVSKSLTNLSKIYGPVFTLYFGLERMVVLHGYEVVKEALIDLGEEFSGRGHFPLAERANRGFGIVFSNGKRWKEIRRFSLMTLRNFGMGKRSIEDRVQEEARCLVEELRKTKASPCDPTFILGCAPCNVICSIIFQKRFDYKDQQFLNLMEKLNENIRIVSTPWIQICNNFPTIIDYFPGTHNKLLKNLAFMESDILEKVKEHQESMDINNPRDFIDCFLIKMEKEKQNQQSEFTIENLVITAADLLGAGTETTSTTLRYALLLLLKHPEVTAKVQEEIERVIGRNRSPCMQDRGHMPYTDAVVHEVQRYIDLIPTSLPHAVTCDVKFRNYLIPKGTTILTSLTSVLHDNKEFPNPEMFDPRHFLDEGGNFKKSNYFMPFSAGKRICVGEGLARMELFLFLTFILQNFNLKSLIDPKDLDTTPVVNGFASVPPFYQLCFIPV
Guanine nucleotide-binding protein G(i) subunit alpha-1 (Homo sapiens), sequence (P63096 whole entry, looked up): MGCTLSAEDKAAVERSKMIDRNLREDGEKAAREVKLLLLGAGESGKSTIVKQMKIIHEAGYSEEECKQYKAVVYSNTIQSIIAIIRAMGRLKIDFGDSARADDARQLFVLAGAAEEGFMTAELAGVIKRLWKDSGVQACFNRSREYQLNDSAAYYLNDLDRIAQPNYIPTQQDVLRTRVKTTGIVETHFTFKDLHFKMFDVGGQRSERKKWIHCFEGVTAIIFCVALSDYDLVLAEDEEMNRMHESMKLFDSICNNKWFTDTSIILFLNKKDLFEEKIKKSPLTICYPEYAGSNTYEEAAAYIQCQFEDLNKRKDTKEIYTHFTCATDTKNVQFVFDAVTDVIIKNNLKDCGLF
Cytochrome P450 2C9 (Homo sapiens), sequence (P11712 whole entry, looked up): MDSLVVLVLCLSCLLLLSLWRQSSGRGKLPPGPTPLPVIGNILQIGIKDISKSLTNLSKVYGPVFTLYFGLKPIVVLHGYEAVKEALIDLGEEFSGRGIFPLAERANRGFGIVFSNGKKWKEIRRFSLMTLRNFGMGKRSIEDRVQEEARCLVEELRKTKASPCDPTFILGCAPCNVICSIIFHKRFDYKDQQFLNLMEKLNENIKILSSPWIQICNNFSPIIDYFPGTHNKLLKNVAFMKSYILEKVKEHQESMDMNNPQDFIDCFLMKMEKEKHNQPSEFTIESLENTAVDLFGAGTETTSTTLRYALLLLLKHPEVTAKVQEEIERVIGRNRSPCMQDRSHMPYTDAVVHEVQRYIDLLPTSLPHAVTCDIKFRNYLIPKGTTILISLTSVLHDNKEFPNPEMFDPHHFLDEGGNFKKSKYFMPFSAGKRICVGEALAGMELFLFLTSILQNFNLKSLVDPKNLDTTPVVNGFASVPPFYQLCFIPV

For `CC(=O)O[C@H]1C(=O)[C@@]2(C)[C@H]([C@H](OC(=O)c3ccccc3)[C@]3(O)C[C@H](OC(=O)[C@H](O)[C@@H](NC(=O)c4ccccc4)c4ccccc4)C(C)=C1C3(C)C)[C@]1(OC(C)=O)CO[C@@H]1C[C@@H]2O`, in test [1], the call was inactive.

As for `COc1ccc2c(OC)c3ccoc3nc2c1OC`, the compound was classed as inactive in test [2]. The Potency in test [3] is 10 µM (active).
